Screening data (PubChem BioAssay)
DAX1 inh-1: inhibitors of human orphan nuclear receptor DAX1 (NR0B1) | P51843 | HEK293 Gal4-DAX1 luciferase reporter, luminescence | inhibition, % at 6.75 µM | 0.99% of 340,000 active | AID 504766;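 active = inhibition above the mean over all tested compounds plus 3 SD, cut at about 4.2% in these data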;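 also: 0% = DAX1-transfected cells with DMSO and 100% = empty-vector control cells with DMSO; inhibition shows as a rise in luminescence from relieved DAX1 repression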
DAX1 inh-2: DAX1 (NR0B1) inhibition, primary screen | HEK293T StAR-luciferase reporter, SF-1/DAX-1 repression relief | inhibition, % at 6.8 µM | 1.1% of 370,000 active;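 active = inhibition above the mean over all tested compounds plus 3 SD, cut at about 3.6% in these data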;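 also: 0% = DAX-1 cells with DMSO and 100% = cells lacking DAX-1 with DMSO; higher inhibition means more luminescence from relief of DAX-1 repression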
ssDAF12 agonist: S. stercoralis DAF-12 activation, primary screen; HEK293 ssDAF-12/GRIP1 lit1-tk-luc reporter, luminescence; % of 3 µM dafachronic acid response; activation, % at 6.8 µM; 1% of 370,000 active;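 active = activation above the mean over all tested compounds plus 3 SD, cut at about 0.9% in these data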;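 also: 0% = DMSO-only wells and 100% = 3 µM delta7-dafachronic acid wells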
NR1D1 modulator: modulators of human Rev-erb alpha DNA binding. P20393. Rev-erbα–FITC-DNA binding, fluorescence polarization, 90 min. activity, % at 10 µM. 0.79% of 370,000 active. AID 1259318;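 active = activity above about 14%, limit read from the data; passing the limit was not always enough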;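 also: 0% = DMSO wells with 35 nM protein and 100% = DMSO wells with 750 nM protein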
Target sequence (P20393 whole entry, looked up): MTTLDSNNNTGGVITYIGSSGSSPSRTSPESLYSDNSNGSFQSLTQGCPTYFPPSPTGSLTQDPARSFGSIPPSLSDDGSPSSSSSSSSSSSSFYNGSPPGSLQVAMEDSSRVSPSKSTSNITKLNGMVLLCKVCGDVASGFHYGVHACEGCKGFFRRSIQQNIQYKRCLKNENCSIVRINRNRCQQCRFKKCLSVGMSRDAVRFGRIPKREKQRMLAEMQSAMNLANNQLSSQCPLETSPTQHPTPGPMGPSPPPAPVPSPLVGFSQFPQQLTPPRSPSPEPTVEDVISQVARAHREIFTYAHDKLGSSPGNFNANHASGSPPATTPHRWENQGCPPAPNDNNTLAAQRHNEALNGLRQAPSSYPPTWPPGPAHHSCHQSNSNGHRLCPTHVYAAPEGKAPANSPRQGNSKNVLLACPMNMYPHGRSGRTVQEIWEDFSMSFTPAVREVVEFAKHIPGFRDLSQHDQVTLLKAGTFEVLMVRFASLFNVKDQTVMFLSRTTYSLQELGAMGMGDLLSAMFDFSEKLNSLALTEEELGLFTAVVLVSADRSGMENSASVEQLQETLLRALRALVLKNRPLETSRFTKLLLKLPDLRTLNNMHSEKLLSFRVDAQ
hgDAF-12 ag: agonists of H. glycines DAF-12 nuclear receptor. AID 687014. HEK293 GAL4-hgDAF12 UAS-luciferase reporter, agonist luminescence; normalized to butyrate control. activation, % at 6.8 µM. 1.8% of 370,000 active;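 active = activation above a cutoff set at the mean of all screened compounds plus 3 SD, cut at about 10% in these data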;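 also: 0% = DMSO wells and 100% = sodium butyrate wells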
hcDAF-12 act: activates DAF-12 receptor from parasite H. contortus; HEK293 hcDAF-12 lit1-tk-luc reporter, luminescence; 0% DMSO, 100% Δ7-dafachronic acid; activation, % at 6.8 µM; 1.4% of 370,000 active; AID 652067;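 active = activation above the mean of all tested compounds plus 3 SD, cut at about 5.5% in these data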;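 also: 100% = response to 3 µM Δ7-dafachronic acid high control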
DAX1 inh confirm: confirmation of human DAX1 (NR0B1) inhibitors | shares compounds with DAX1 inh-2 | HEK293T StAR-promoter luciferase reporter, SF-1/DAX-1 repression | inhibition, % at 6.8 µM | 87% of 2,400 active;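 active = inhibition above the average of every tested compound plus 3 SD, cut at about 3.8% in these data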;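 also: 0% = DAX-1 cells with DMSO and 100% = no DAX-1 control cells with DMSO; active compounds raise luminescence by relieving repression of the StAR reporter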
SF1 mutant ctr: nonselective inhibitor or artifact in SF-1 mutant DAX1 counter-screen; AID 652136; 78% of 2,400 active; shares compounds with DAX1 inh-2; inhibition, % at 6.8 µM; HEK293 StAR-luciferase, SF-1 AF2 mutant, luminescence;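 active = inhibition above the mean of all tested compounds plus 3 SD, cut at about 3% in these data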;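 also: 0% = DAX-1 transfected cells with DMSO and 100% = cells without DAX-1 with DMSO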
LXR ag: LXR-beta agonism as hcDAF-12 counter-screen; shares compounds with hcDAF-12 act; activation, % at 6.8 µM; 3,400 tested, under 10 active; HEK293 Gal4-LXR tk-luc reporter, luminescence, 24 h; normalized: DMSO 0%, positive control 100%;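 active = mean percent activation of the reporter above a cutoff set as the average over tested compounds plus their standard deviation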
hcDAF12 ag: confirmation of H. contortus DAF-12 agonists; activation, % at 6.8 µM; HEK293 hcDAF-12 lit1-tk-luc reporter, luminescence; % of Δ7-dafachronic acid response; AID 743032; 61% of 3,400 active; shares compounds with hcDAF-12 act;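 active = mean activation across triplicate tests above the threshold derived from the earlier primary screen, cut at about 5.5% in these data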;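 also: 0% = DMSO only wells and 100% = 3 µM Δ7-dafachronic acid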
hgDAF12 conf: hgDAF-12 agonism, confirmation assay. shares compounds with hgDAF-12 ag. 80% of 3,300 active. HEK293 GAL4-hgDAF12 luciferase reporter, agonist mode; percent of butyrate response. activation, % at 6.8 µM. AID 743050;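 active = mean activation over triplicate wells above the hit cutoff derived from the earlier primary screen, cut at about 11% in these data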;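 also: 0% = DMSO low control and 100% = 2 mM sodium butyrate high control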
LXRb DAF12 ctr: activates human LXR-beta, counter-screen for DAF-12 agonists; shares compounds with hgDAF-12 ag; HEK293 Gal4-LXR luciferase reporter, 24 h; activation, % at 6.8 µM; 3,300 tested, under 10 active;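 active = mean activation of the triplicate above a set limit carried over from the primary screen, none filed active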
Starred values were filed as active, the others as inactive; . = no result given; ! = a repeat was not active. Only some compounds are listed: those with a hit (about 4.8% of all), similar ones and a draw of the others.

SMILES	DAX1 inh-1	DAX1 inh-2	ssDAF12 agonist	NR1D1 modulator	hgDAF-12 ag	hcDAF-12 act	DAX1 inh confirm	SF1 mutant ctr	LXR ag	hcDAF12 ag	hgDAF12 conf	LXRb DAF12 ctr
CCOC(=O)CSc1nc(N)c(C#N)cc1C#N	1.1	0.5	-1.0	-2.2	4.8	1.1	.	.	.	.	.	.
O=C(Nc1nc2ncccn2c1-c1ccccc1)c1ccccc1	.	-1.4	-0.8	2.1	0.2	-1.9	.	.	.	.	.	.
Cn1nnc2cc(NC(=O)Nc3ccccc3F)ccc21	1.6	7.4*	0.1	-5.7	15.5*	3.8	9.8*	4.4*	.	.	14.1*	0.8
CCCc1ccc(OC(=O)c2ccc(O)cc2Cl)cc1	2.1	5.3*	0.6	-8.8	16.4*	8.4*	13.9*	6.0*	1.6	8.1*	2.3	0.6
Cc1ccsc1/C=C/c1ccc2ccccc2n1	1.0	5.0*	3.0*	0.2	16.1*	23.2*	7.3*	1.9	2.3	21.9*	15.2*	1.6
N#C/C(=N\Nc1ccc(Cl)cc1)C(=N)N1CCCCC1	2.1	5.9*	1.0*	5.6	15.5*	7.8*	15.4*	11.5*	2.1	6.6*	19.4*	1.0
COc1cccc(NC(=O)Nc2ccc3c(c2)nc(C)n3C)c1	-1.8	4.7*	-0.3	-1.1	20.4*	5.7*	12.1*	7.8*	.	.	14.8*	0.9
COc1cc(Cl)ccc1OCc1cc(C(=O)N2CCCC(OC)C2)no1 (stereo not given)	1.0	8.1*	0.2	-2.6	18.5*	4.4	6.6*	4.1*	.	.	17.4*	0.7
COc1ccc(C(C)NC(=O)c2ccc(Br)cc2)cc1OC (stereo not given)	0.8	-0.1	-1.8	-4.0	-2.3	-1.0	.	.	.	.	.	.
COC(=O)[C@]12CCCCC=C1N(Cc1ccc(OC)cc1)C(=O)[C@@H]2CC(=O)NCCCCc1ccccc1	.	-1.1	-1.2	4.8	3.2	-2.4	.	.	.	.	.	.
CCc1ccc(NC(=O)c2cc(C)on2)cc1	0.5	5.8*	-0.8	-0.6	13.3*	7.8*	10.6*	4.9*	1.3	6.8*	12.6*	0.8
C=CCOC(=O)C1=C(C)N=c2sc(=C3C(=O)N(CC(=O)O)c4ccccc43)c(=O)n2C1c1ccc(OC)cc1 (stereo not given)	.	0.0	-0.2	-3.3	-2.8	0.0	.	.	.	.	.	.
O=C(OCc1cn(Cc2cccc(Cl)c2)nn1)N1CCCC1	.	-0.5	-0.9	0.3	0.7	-2.0	.	.	.	.	.	.
COC(=O)Cc1ccc2sc(-c3ccccc3)nc2c1	-0.5	5.9*	1.0*	0.5	21.2*	13.1*	13.1*	8.6*	2.0	10.6*	17.3*	0.9
Cc1cccn2cc(-c3cc4ccccc4oc3=O)nc12	3.1	2.8	-0.6	-5.6	5.5	-1.2	.	.	.	.	.	.
O=C(c1ccc(F)cc1Cl)N1CCCC(c2nc(-c3cccs3)no2)C1 (stereo not given)	.	-0.1	-1.2	-1.5	1.4	-2.0	.	.	.	.	.	.
CC(=O)N/N=C\c1cccc(OC/C=C/c2ccccc2)c1	-1.6	10.2*	-0.2	5.2	13.7*	2.7	8.9*	5.2*	.	.	15.8*	0.8
COc1cc(NC(=O)NC2CCCCN(Cc3cccc(Cl)c3)C2=O)cc(OC)c1 (stereo not given)	.	-0.6	-1.2	3.0	4.6	-1.5	.	.	.	.	.	.
Nc1c(C(=O)Nc2cccc(F)c2)nnn1-c1ccc2c(c1)OCCO2	-1.0	4.5*	0.9	2.3	17.0*	7.0*	15.8*	5.2*	1.9	8.4*	18.1*	1.1
CCCC1CCC2(CC1)CCC2OC(=O)Nc1ccc2c(c1)OCO2 (stereo not given)	.	.	-1.9	0.8	4.1	-1.7	.	.	.	.	.	.
CC(C)(C)NC(=O)C(c1ccncc1)n1c(-c2ccc(C(F)(F)F)cc2)nc2ccccc21 (stereo not given)	.	10.5*	1.4*	6.4	17.0*	9.2*	10.6*	7.9*	1.0	4.8	16.8*	1.1
COC(=O)C[C@@H]1CC[C@H]2[C@@H](COc3ccc(NS(=O)(=O)c4ccccc4F)cc3C(=O)N2C)O1	.	-0.4	-0.8	-6.9	-1.0	0.1	.	.	.	.	.	.
CNC(=S)Nc1ccc([N+](=O)[O-])cc1C	-0.3	0.0	-1.7	-6.6	-2.1	-1.6	.	.	.	.	.	.
COC(CNC(=O)[C@H](Cc1c[nH]c2ccccc12)NC1(C(=O)NC2CCCCC2)CCCCC1)OC	.	.	-1.5	-2.9	2.1	-0.5	.	.	.	.	.	.
CN(C)CCNc1ncnc2c1sc1nc(N3CCOCC3)c3c(c12)CC(C)(C)SC3	-0.6	-0.8	-2.0	-2.2	-1.6	-2.2	.	.	.	.	.	.
SMILES	DAX1 inh-1	DAX1 inh-2	ssDAF12 agonist	NR1D1 modulator	hgDAF-12 ag	hcDAF-12 act	DAX1 inh confirm	SF1 mutant ctr	LXR ag	hcDAF12 ag	hgDAF12 conf	LXRb DAF12 ctr
O=C(/C=C/c1ccc(Cl)cc1Cl)Nc1cccc(S(=O)(=O)NC2=NCCC2)c1	-0.2	5.4*	-0.1	0.7	18.4*	3.9	9.4*	5.0*	.	.	14.2*	0.7
O=C(NCCc1ccccc1)OCc1cn(Cc2cccc(Cl)c2)nn1	.	0.4	-1.6	5.6	2.4	-0.9	.	.	.	.	.	.
O=C(Nc1ccccc1F)NC1CCCCCCC1	1.9	4.5*	0.4	-0.3	13.4*	2.6	7.2*	4.1*	.	.	9.9	0.4
C/C(=N\NC(=O)c1cccs1)c1cccnc1	2.7	5.5*	0.6	1.4	24.6*	8.4*	0.8	-0.1	0.2	1.4	8.4	0.3
COc1cc(-c2ccc3oc(-c4ccsc4)cc(=O)c3c2)cc(OC)c1OC	-4.0	-1.6	-2.2	-2.5	-5.0	-4.5	.	.	.	.	.	.
O=[N+]([O-])c1ccc(COc2ccc(CN3CCCC3)cc2)cc1	0.4	4.8*	0.4	-1.2	14.7*	1.9	6.9*	5.6*	.	.	12.8*	0.5
CCCCNc1c(-c2ccc(SC(C)CC)cc2)nc2ccccn12 (stereo not given)	1.7	5.3*!	2.6*!	14.3	10.9*	6.7*!	6.3*	3.4*	1.3	5.1	15.5*	0.7
